Key:
U-2932 [1] = assay: growth inhibition by drug alone (1 - RLU/untreated control) (fraction); higher = stronger inhibition; details: 177Lu-lilotomab satetraxetan 0 ug/ml
In short: (§1)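 RIVA or U-2932 cells, untreated or pretreated 18 h with a radiolabelled anti-CD37 antibody conjugate (~600 MBq/mg; 0.5 µg/ml RIVA, 1 µg/ml U-2932), were washed and seeded at 3,000 cells/well on plates pre-printed with the Selleck Cambridge Cancer Compound library. Doses were 10/100 nM (RIVA) or 10/1,000 nM (U-2932). RealTime-Glo luminescence was read daily from day 3 after 1 h at 37°C. Growth inhibition is 1 − RLU/mean of 48 untreated no-drug wells per plate.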

RIVA [2] = assay: as above; details: 177Lu-lilotomab satetraxetan 0 ug/ml
In short: as §1

U-2932 [3] = assay: growth inhibition by drug plus 177Lu-lilotomab satetraxetan (1 - RLU/untreated control) (fraction); higher = stronger inhibition; details: 177Lu-lilotomab satetraxetan 1 ug/ml
In short: as §1

RIVA [4] = assay: as above; details: 177Lu-lilotomab satetraxetan 0.5 ug/ml
In short: as §1

| Compound | growth inhibition by drug alone (U-2932 [1]; 10 nM, time (day): 3) | growth inhibition by drug alone (U-2932 [1]; 10 nM, time (day): 4) | growth inhibition by drug alone (U-2932 [1]; 10 nM, time (day): 5) | growth inhibition by drug alone (U-2932 [1]; 10 nM, time (day): 6) | growth inhibition by drug alone (U-2932 [1]; 1000 nM, time (day): 3) | growth inhibition by drug alone (U-2932 [1]; 1000 nM, time (day): 4) | growth inhibition by drug alone (U-2932 [1]; 1000 nM, time (day): 5) | growth inhibition by drug alone (U-2932 [1]; 1000 nM, time (day): 6) | growth inhibition by drug alone (RIVA [2]; 10 nM, time (day): 3) | growth inhibition by drug alone (RIVA [2]; 10 nM, time (day): 4) | growth inhibition by drug alone (RIVA [2]; 10 nM, time (day): 5) | growth inhibition by drug alone (RIVA [2]; 10 nM, time (day): 6) | growth inhibition by drug alone (RIVA [2]; 100 nM, time (day): 3) | growth inhibition by drug alone (RIVA [2]; 100 nM, time (day): 4) | growth inhibition by drug alone (RIVA [2]; 100 nM, time (day): 5) | growth inhibition by drug alone (RIVA [2]; 100 nM, time (day): 6) | growth inhibition by drug plus 177Lu-lilotomab satetraxetan (U-2932 [3]; 10 nM, time (day): 3) | growth inhibition by drug plus 177Lu-lilotomab satetraxetan (U-2932 [3]; 10 nM, time (day): 4) | growth inhibition by drug plus 177Lu-lilotomab satetraxetan (U-2932 [3]; 10 nM, time (day): 5) | growth inhibition by drug plus 177Lu-lilotomab satetraxetan (U-2932 [3]; 10 nM, time (day): 6) | growth inhibition by drug plus 177Lu-lilotomab satetraxetan (U-2932 [3]; 1000 nM, time (day): 3) | growth inhibition by drug plus 177Lu-lilotomab satetraxetan (U-2932 [3]; 1000 nM, time (day): 4) | growth inhibition by drug plus 177Lu-lilotomab satetraxetan (U-2932 [3]; 1000 nM, time (day): 5) | growth inhibition by drug plus 177Lu-lilotomab satetraxetan (U-2932 [3]; 1000 nM, time (day): 6) | growth inhibition by drug plus 177Lu-lilotomab satetraxetan (RIVA [4]; 10 nM, time (day): 3) | growth inhibition by drug plus 177Lu-lilotomab satetraxetan (RIVA [4]; 10 nM, time (day): 4) | growth inhibition by drug plus 177Lu-lilotomab satetraxetan (RIVA [4]; 10 nM, time (day): 5) | growth inhibition by drug plus 177Lu-lilotomab satetraxetan (RIVA [4]; 10 nM, time (day): 6) | growth inhibition by drug plus 177Lu-lilotomab satetraxetan (RIVA [4]; 100 nM, time (day): 3) | growth inhibition by drug plus 177Lu-lilotomab satetraxetan (RIVA [4]; 100 nM, time (day): 4) | growth inhibition by drug plus 177Lu-lilotomab satetraxetan (RIVA [4]; 100 nM, time (day): 5) | growth inhibition by drug plus 177Lu-lilotomab satetraxetan (RIVA [4]; 100 nM, time (day): 6) |
| --- | --- | --- | --- | --- | --- | --- | --- | --- | --- | --- | --- | --- | --- | --- | --- | --- | --- | --- | --- | --- | --- | --- | --- | --- | --- | --- | --- | --- | --- | --- | --- | --- |
| Nc1nc(Cl)nc2c1ncn2[C@H]1C[C@H](O)[C@@H](CO)O1 [Cladribine] | -0.0123 | -0.0135 | -0.0163 | 0.0971 | 0.943 | 0.966 | 0.98 | 0.987 | 0.0585 | 0.0126 | 0.00678 | 0.0233 | -0.00435 | 0.239 | 0.319 | 0.387 | 0.0179 | 0.0736 | 0.11 | 0.212 | 0.942 | 0.971 | 0.983 | 0.989 | 0.528 | 0.571 | 0.602 | 0.611 | 0.683 | 0.807 | 0.843 | 0.878 |
| CN1CCN(CCOc2cc(OC3CCOCC3)c3c(Nc4c(Cl)ccc5c4OCO5)ncnc3c2)CC1 [Saracatinib (AZD0530)] | 0.0465 | 0.00941 | -0.0204 | -0.381 | -0.139 | -0.146 | -0.173 | -0.33 | -0.108 | -0.164 | -0.326 | -0.893 | -0.52 | -0.418 | -0.423 | -0.554 | -0.0675 | -0.00671 | 0.0506 | 0.0536 | -0.174 | -0.108 | -0.0137 | 0.1 | 0.366 | 0.494 | 0.508 | 0.537 | 0.458 | 0.536 | 0.549 | 0.544 |
| Cc1csc(-c2nnc(Nc3ccc(Oc4ncccc4-c4ccnc(N)n4)cc3)c3ccccc23)c1 | 0.0562 | -0.00651 | 0.0489 | 0.269 | 0.102 | 0.112 | 0.103 | 0.252 | 0.0279 | -0.0253 | 0.0704 | 0.206 | -0.211 | -0.208 | -0.145 | -0.0126 | 0.0788 | 0.121 | 0.207 | 0.449 | 0.271 | 0.306 | 0.344 | 0.538 | 0.482 | 0.52 | 0.572 | 0.659 | 0.496 | 0.552 | 0.581 | 0.676 |
| C[C@]1(O)C[C@@H](c2nc(-c3ccc4ccc(-c5ccccc5)nc4c3)c3c(N)nccn32)C1 [Linsitinib (OSI-906)] | -0.0175 | -0.0545 | -0.0282 | 0.0189 | -0.0281 | -0.0257 | -0.0322 | 0.0723 | -0.215 | -0.216 | -0.261 | -0.348 | -0.356 | -0.307 | -0.329 | -0.365 | -0.0826 | -0.0138 | 0.0354 | 0.14 | -0.09 | -0.0306 | 0.0298 | 0.223 | 0.4 | 0.48 | 0.495 | 0.5 | 0.283 | 0.4 | 0.417 | 0.42 |
| Cc1nc(-c2ccc(OCC(C)C)c(C#N)c2)sc1C(=O)O [Febuxostat (Uloric)] | 0.06 | 0.0554 | 0.0252 | -0.0354 | 0.00138 | 0.0444 | -0.00425 | -0.214 | 0.0707 | 0.00437 | -0.101 | -0.473 | 0.158 | 0.082 | 0.0362 | -0.046 | 0.0457 | 0.0731 | 0.0564 | 0.0873 | -0.0156 | 0.0704 | 0.0056 | -0.0613 | 0.368 | 0.506 | 0.513 | 0.525 | 0.42 | 0.463 | 0.463 | 0.45 |

Reference: the supplement of paper PMC6897291
